Each structure is given as a SMILES string. Compounds without any hit were thinned out: in the full panel of roughly 83,000, 20% have a hit.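 In brief: 96-well plates, 48 h treatment, single concentration, percent growth endpoint.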 A number with no mark means an inactive call. The source made the active and inactive calls. How the source made its calls: active means growth percent below 10; inactive means the rest.

Test systems include DU-145 prostate; K-562 leukemia; MALME-3M melanoma; MDA-MB-231 breast; RXF 393 renal; SF-268 CNS; SF-295 CNS; SF-539 CNS; UACC-257 melanoma; M14 melanoma; HCT-15 colon; HT29 colon; SNB-75 CNS; SNB-19 CNS; U251 CNS; PC-3 prostate; SK-MEL-5 melanoma; UACC-62 melanoma; LOX IMVI melanoma; SK-MEL-28 melanoma.
Experiment in all cases: NCI-60 one-dose screen, 48 h (100 = growth as untreated, 0 = no growth, -100 = all killed)
What all share (conditions): 10 µM unless noted

With `C=CCn1c(C)nc2cc(Nc3nc(N4CCOCC4)nc4nc[nH]c34)ccc21`, the growth with DU-145 prostate was 109%; in the experiment with K-562 leukemia it was 71%; in the experiment with MALME-3M melanoma it was 97.7%; in the experiment with MDA-MB-231 breast it was 77.7%; with RXF 393 renal it was 85.1%; in the experiment on SF-268 CNS, 99%. In addition, the growth is 85% with SF-295 CNS; 87.3% with SF-539 CNS; 94% in the experiment with UACC-257 melanoma; 97% in the experiment on M14 melanoma; 90.9% in the experiment with HCT-15 colon; 99.7% with HT29 colon. In addition, the growth with SNB-75 CNS was 80.4%; in the experiment on SNB-19 CNS, 95.4%; in the experiment on U251 CNS, 91.3%; in the experiment on PC-3 prostate, 79.9%; with SK-MEL-5 melanoma, 96.2%; in the experiment on UACC-62 melanoma, 88.9%. In addition, the growth in the experiment with LOX IMVI melanoma is 95.2%; with SK-MEL-28 melanoma, 102%.
For `CC[C@H](Nc1nc(C)nc(N)c1C#N)c1nc2cccc(NCc3ccc(C(=O)NO)cc3)c2c(=O)n1-c1ccccc1`, the growth in the experiment on DU-145 prostate was 11.2%; with K-562 leukemia, 2.24% (active); in the experiment on MALME-3M melanoma it was 2.94% (active); in the experiment with MDA-MB-231 breast, 14.7%; with RXF 393 renal, -27.2% (active); in the experiment with SF-268 CNS it was 12.3%. Also, the growth in the experiment on SF-295 CNS was 21.5%; in the experiment with SF-539 CNS, 14.6%; in the experiment with UACC-257 melanoma, -3.98% (active); with M14 melanoma, 8.71% (active); in the experiment with HCT-15 colon, 21%; in the experiment with HT29 colon it was 14.8%. Further, the growth with SNB-75 CNS is 7.85% (active); in the experiment on SNB-19 CNS, 17.6%; in the experiment on U251 CNS it was 1.03% (active); in the experiment on PC-3 prostate, 8.89% (active); with SK-MEL-5 melanoma, -20.4% (active); in the experiment with UACC-62 melanoma, 4.19% (active). For the same compound, the growth in the experiment with LOX IMVI melanoma is -59.6% (active).
Consider `CN1CCN(Cc2ccc(NC(=O)c3cnc(F)c(C#Cc4cnc(N)c5ncccc45)c3)cc2C(F)(F)F)CC1`, for which the growth in the experiment with DU-145 prostate is 30.5%; with K-562 leukemia it was 1.55% (active); with MALME-3M melanoma it was -43.1% (active); in the experiment with MDA-MB-231 breast, -25.7% (active); with RXF 393 renal, -0.985% (active); in the experiment on SF-268 CNS it was 28.6%. The growth was 48.2% in the experiment on SF-295 CNS; 9.63% (active) in the experiment with SF-539 CNS; 13.5% with UACC-257 melanoma; -56.4% (active) in the experiment on M14 melanoma; 14.9% in the experiment on HCT-15 colon; 6.84% (active) in the experiment with HT29 colon. The growth with SNB-75 CNS is 32.7%; in the experiment on SNB-19 CNS it was 52.8%; in the experiment with U251 CNS it was 20.8%; with PC-3 prostate it was 29.9%; in the experiment with SK-MEL-5 melanoma, 8.81% (active); in the experiment with UACC-62 melanoma it was -4.67% (active). The growth in the experiment on LOX IMVI melanoma was 1.54% (active).
On to `CN1CCN(Cc2ccc(NC(=O)c3cccc(C#Cc4cnc(N)c5ncccc45)c3F)cc2C(F)(F)F)CC1`, for which the growth was -72.4% (active) in the experiment on DU-145 prostate; -19.7% (active) in the experiment with K-562 leukemia; -78.9% (active) in the experiment on MALME-3M melanoma; -74.2% (active) in the experiment on MDA-MB-231 breast; -76.5% (active) with RXF 393 renal; 67.2% with SF-268 CNS. The growth with SF-295 CNS is 85.3%; in the experiment on SF-539 CNS it was -29% (active); in the experiment with UACC-257 melanoma, -61.6% (active); in the experiment on M14 melanoma, -76.4% (active); with HCT-15 colon it was -57.2% (active); with HT29 colon, -55.5% (active). Further, the growth with SNB-75 CNS is 53.9%; in the experiment with SNB-19 CNS it was 96.4%; in the experiment with U251 CNS it was -88.2% (active); in the experiment on PC-3 prostate, 30.7%; in the experiment with SK-MEL-5 melanoma it was 44.1%; with UACC-62 melanoma, 55.5%. Besides, the growth in the experiment on LOX IMVI melanoma was -88.8% (active).
As for `CNCc1ccccc1CN(CC(=O)Nc1ccc2c(c1)CC1(C2)C(=O)Nc2ncccc21)C(=O)C(C)(C)C` (centres undefined), the growth was 112% with DU-145 prostate; 107% in the experiment with K-562 leukemia; 99.5% in the experiment with MALME-3M melanoma; 108% with MDA-MB-231 breast; 126% in the experiment with RXF 393 renal; 101% in the experiment with SF-268 CNS. For the same compound, the growth was 106% with SF-295 CNS; 100% with SF-539 CNS; 102% with UACC-257 melanoma; 98.7% in the experiment with M14 melanoma; 111% in the experiment on HCT-15 colon; 105% with HT29 colon. The growth in the experiment on SNB-75 CNS is 83.2%; with SNB-19 CNS, 103%; with U251 CNS, 103%; with PC-3 prostate it was 98%; with SK-MEL-5 melanoma it was 103%; in the experiment with UACC-62 melanoma, 99.8%. In addition, the growth with LOX IMVI melanoma was 97.4%.
In the case of `COC(=O)CNS(=O)(=O)c1ccc2c(c1)Cc1cc(S(=O)(=O)NCC(=O)OC)ccc1-2`, the growth was 113% in the experiment with DU-145 prostate; 100% with K-562 leukemia; 100% in the experiment with MALME-3M melanoma; 105% in the experiment with MDA-MB-231 breast; 108% in the experiment on RXF 393 renal; 102% in the experiment on SF-268 CNS. Moreover, the growth is 100% in the experiment with SF-295 CNS; 97.2% in the experiment on SF-539 CNS; 97.6% in the experiment on UACC-257 melanoma; 103% with M14 melanoma; 102% with HCT-15 colon; 112% in the experiment on HT29 colon. Also, the growth is 91.6% in the experiment with SNB-75 CNS; 100% in the experiment on SNB-19 CNS; 100% with U251 CNS; 92.9% with PC-3 prostate; 98.2% with SK-MEL-5 melanoma; 93.3% in the experiment with UACC-62 melanoma. For the same compound, in the experiment with LOX IMVI melanoma, the growth is 97%.
Regarding `CC[C@H](Nc1nc(N)nc(N)c1Cl)c1nc2cccc(NCc3ccc(C(=O)NO)cc3)c2c(=O)n1-c1ccccc1`, the growth in the experiment on DU-145 prostate was -0.88% (active); with K-562 leukemia, 3.11% (active); with MALME-3M melanoma, 20.2%; in the experiment with MDA-MB-231 breast, -10.8% (active); in the experiment with RXF 393 renal, -52.5% (active); in the experiment with SF-268 CNS, 4.81% (active). The growth is 13.2% with SF-295 CNS; -74.2% (active) with SF-539 CNS; -0.0784% (active) in the experiment with UACC-257 melanoma; -13% (active) in the experiment with M14 melanoma; 40.9% in the experiment with HCT-15 colon; 6.69% (active) in the experiment on HT29 colon. The growth with SNB-75 CNS is -3.96% (active); in the experiment with SNB-19 CNS, 7.79% (active); with U251 CNS it was -65.6% (active); with PC-3 prostate, -57.2% (active); with SK-MEL-5 melanoma, -26.3% (active); with UACC-62 melanoma, -56.8% (active). The growth in the experiment with LOX IMVI melanoma was -86.2% (active).
Turning to `Cc1n(Cc2ccc3ccccc3n2)cc[n+]1Cc1ccc2ccccc2c1`, the growth in the experiment with DU-145 prostate is 26.6%; with K-562 leukemia, 11.5%; with MALME-3M melanoma it was -30.2% (active); in the experiment on MDA-MB-231 breast it was 2.1% (active); in the experiment on RXF 393 renal, 9.37% (active); with SF-268 CNS, 20.8%. The growth was 9.7% (active) in the experiment on SF-295 CNS; 14.3% with SF-539 CNS; -15.1% (active) with UACC-257 melanoma; 18.2% in the experiment on M14 melanoma; 86.8% in the experiment on HCT-15 colon; 6.64% (active) in the experiment on HT29 colon. The growth in the experiment on SNB-75 CNS was -2.2% (active); in the experiment with SNB-19 CNS it was 7.14% (active); with U251 CNS, 14%; in the experiment with PC-3 prostate, 10.4%; with SK-MEL-5 melanoma it was -87.6% (active); with UACC-62 melanoma, -26.6% (active). For the same compound, the figures for the growth with LOX IMVI melanoma and in the experiment with SK-MEL-28 melanoma were -43.7% (active) and 16.1%, respectively.

The values are drawn from PubChem BioAssay (NCI).
